Records with an inconclusive call do not appear. Unmarked numbers belong to inactive results. Active and inactive are the calls of the source. The call rests on the fitted dose curve; in most records, active means well fitted inhibition curve with a large enough effect; inconclusive means small, poorly fitted or top-dose-only effect; inactive means flat fitted curve, though single readings scatter.
Molecular target: Calcium and integrin-binding protein 1 (Homo sapiens) (UniProt Q99828)
Test: Primary qHTS for Identification of Calcium Integrin Binding Protein 1 (CIB1) Competitor (AID 1508620); on activity change, negative = inhibition: top concentration of the series differs between compounds
Details: CIB1-GST / FITC-alphaIIb peptide fluorescence polarization; series mostly up to 57.7 µM; activity change, negative = inhibition: at the top concentration
Method in brief: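 Fluorescence polarization competition: GST-tagged CIB1 (1 uM final) preincubated with compound 15 min at room temperature, then FITC-labelled alphaIIb peptide (100 nM final) added. After 15 min at room temperature, polarization read at Ex 480/Em 540.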
On the % scale 0 is the no-effect control and ±100 the full control effect; potency means the concentration at half of the fitted maximal effect.

Chain of Calcium and integrin-binding protein 1 (Homo sapiens) (Q99828 whole entry, looked up): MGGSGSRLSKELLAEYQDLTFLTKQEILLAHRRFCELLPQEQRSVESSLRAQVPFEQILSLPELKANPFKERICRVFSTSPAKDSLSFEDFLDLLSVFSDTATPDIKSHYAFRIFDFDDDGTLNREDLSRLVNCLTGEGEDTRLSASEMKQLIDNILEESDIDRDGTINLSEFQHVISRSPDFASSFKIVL

| Compound | activity change, negative = inhibition | Potency |
| --- | --- | --- |
| CC1(C)CCCC2(C)C1C(O)C=C(CO)C2(O)C(=O)O (centres undefined) | 3.29% [at 114 µM] |  |
| OCC1OC(Oc2cc(O)c3c(c2)OC(c2ccc(O)cc2)C(O)C3)C(O)C1O (centres undefined) | 1.64% |  |
| CCN[C@@H]1C[C@H](N)[C@@H](O[C@H]2OC(CN)=CC[C@H]2N)[C@H](O)[C@H]1O[C@H]1OC[C@](C)(O)[C@H](NC)[C@H]1O |  | inactive |
| CC(=O)O[C@H]1[C@H](Oc2ccccc2COC(=O)C2(O)C=CCCC2=O)O[C@H](CO)[C@@H](O)[C@@H]1O (some centres undefined) | 0.362% |  |
| C=C1CC[C@H]2[C@@](C)(CCC(O)[C@@]2(C)CO)[C@@H]1C/C=C(/C(=O)O)C(O)CO (some centres undefined) | -7.22% |  |
| CC1CCC(=O)CC(O)C(O)CC(=O)O1 (centres undefined) | -4.93% [at 114 µM] |  |
| C=C(C)C(C)C1OC23CC4(CO2)C(CCC2C5(C)CCC(OC6OCC(O)C(OC7OC(CO)C(O)C(OC8OCC(O)C(O)C8O)C7O)C6OC6OC(CO)C(O)C6O)C(C)(C)C5CCC24C)C3C(C)(O)C1OC(C)=O (centres undefined) | 14.5% [at 30.2 µM] |  |
| CC1(C)CCCC2(C)C(CO)C3CCC2C31 (centres undefined) | -5.3% [at 114 µM] |  |
| C[C@@H]1O[C@@H](O[C@H]2[C@H](O)[C@@H](O)[C@H](OC[C@H]3O[C@@H](OC(=O)[C@]45CCC(C)(C)C[C@H]4C4=CCC6[C@@]7(C)C[C@H](O)[C@H](O[C@@H]8O[C@H](CO)[C@@H](O)[C@H](O)[C@H]8O)[C@@](C)(C(=O)O)C7CC[C@@]6(C)[C@]4(C)CC5)[C@H](O[C@@H]4O[C@H](CO)[C@@H](O)[C@H](O)[C@H]4O)[C@@H](O)[C@@H]3O)O[C@@H]2CO)[C@H](O)[C@H](O)[C@H]1O (some centres undefined) | 0.065% [at 12.4 µM] |  |
| CC1(C)CC2C(C1)C1(C)CCC13OC3(CO)C2O (centres undefined) | -0.844% [at 114 µM] |  |
| COc1ccc2c3c1O[C@H]1C[C@@H](O)C=C[C@@]31CCN(C)C2 | -1.05% [at 114 µM] |  |
| C/C(=C/CO)CC[C@@H]1[C@@]2(C)CCC[C@](C)(C(=O)O)C2CC[C@@]1(C)O (some centres undefined) | -2.44% |  |
| CC(CO[C@@H]1O[C@H](COC(=O)/C=C/c2ccc(O)c(O)c2)[C@@H](O)[C@H](O)[C@H]1O)C1(O)COC(=O)C1 (some centres undefined) | 1.36% |  |
| CC1=C(C)C(=O)OC(C(C)(O)C2CCC3C4CC=C5CC(OC6OC(COC7OC(CO)C(O)C(O)C7O)C(O)C(O)C6O)CC(O)C5(C)C4CCC32C)C1 (centres undefined) | -5.35% [at 30.2 µM] |  |
| C[C@@H]1C(=O)O[C@H]2CC34[C@H]5C[C@@H](C(C)(C)C)C36[C@@H](OC(=O)[C@@H]6O)O[C@@]4(C(=O)O5)[C@]21O (some centres undefined) | 3.52% |  |
| C[C@@H]1CCC2C(C)(C)[C@H](O)CC[C@]2(C)[C@@]12Cc1c(O)cc3c(c1O2)CN(CCO)C3=O (some centres undefined) | 0.995% |  |
| CC1(O)CCC2C(C(=O)O)=COC(OC3OC(CO)C(O)C(O)C3OC(=O)/C=C/c3ccc(O)cc3)C21 (centres undefined) | -3.85% |  |
| C[C@]12CC[C@@H]3c4ccc(O[C@@H]5O[C@H](C(=O)O)[C@@H](O)[C@H](O)[C@H]5O)cc4CC[C@H]3[C@@H]1CCC2=O | 5.11% [at 114 µM] |  |
| CC(NC(=O)CC(=O)O)c1nc2ccccc2c(=O)[nH]1 (centres undefined) |  | 28.2 µM (active) |
| CC(=O)OC1C(O)CC(O[C@@H]2O[C@H](CO)[C@@H](O)[C@H](O)[C@H]2O)C2CCC3C(=O)OC(c4ccoc4)CC3(C)C21 (some centres undefined) | -6.48% |  |

| Compound | activity change, negative = inhibition | Potency |
| --- | --- | --- |
| CC(=O)O[C@@H]1[C@H](O[C@@H]2OC[C@](O)(CO)[C@H]2O)[C@@H](O[C@@H]2O[C@@H](C)[C@H](O)[C@@H](O)[C@H]2O)[C@H](OC(=O)[C@]23CCC(C)(C)C[C@H]2C2=CCC4[C@@]5(C)C[C@H](O)[C@H](O[C@@H]6O[C@H](C(=O)O)[C@@H](O)[C@H](O)[C@H]6O)[C@@](C)(C(=O)O)C5CC[C@@]4(C)[C@]2(C)CC3)O[C@@H]1C (some centres undefined) | -1.72% [at 30.2 µM] |  |
| C=C1CC/C=C(/CO)C(=O)C[C@@H]2[C@@H]1CC2(C)C | 1.08% [at 114 µM] |  |
| Cc1ncc([N+](=O)[O-])n1CC(O)CN1CCOCC1 (centres undefined) | -4.43% [at 114 µM] |  |
| CCC(NC(=O)CC(NC(=O)C(CO)NC(=O)C(CC)NC(=O)c1ccc[nH]1)c1ccccc1)C(=O)O (centres undefined) | 4.31% [at 30.2 µM] |  |
| CC(=O)OC[C@@]12[C@H](O)C[C@@H](C)[C@]3(C[C@@H](c4ccoc4)OC3=O)[C@H]1C[C@H](O)C[C@]21CO1 | 5.77% |  |
| COc1ccc(C(O[C@@H]2O[C@H](CO)[C@@H](O)[C@H](O)[C@H]2O)C(CO)Oc2ccc(/C=C/CO)cc2OC)cc1O (some centres undefined) | 4.32% |  |
| O=C(O[C@H]1[C@@H]2C=CO[C@@H](O[C@@H]3O[C@H](CO)[C@@H](O)[C@H](O)[C@H]3O)[C@@H]2[C@@]2(CO)O[C@@H]12)c1ccc(O)cc1 | 5.41% |  |
| C=C1CC2C3(C)C(O)CC(=O)C(C)(C)C3C(OC(C)=O)C(OC(C)=O)C2(C)C2C(=O)OC(C)(C(=O)OC)C(=O)C12C (centres undefined) | -17.3% |  |
| C[C@@H]1CC[C@]2(C(=O)O)CC[C@]3(C)C(=CCC4[C@]5(C)C(CC[C@]43C)C(C)(C)[C@@H](O)[C@H](O)[C@@H]5O)C2[C@]1(C)O (some centres undefined) | -2.24% |  |
| CC[C@H](/C=C/[C@@H](C)[C@H]1CC[C@H]2[C@@H]3CC=C4C[C@@H](O)CC[C@]4(C)[C@H]3CC[C@]12C)C(C)C | 1.65% [at 12.4 µM] |  |
| C=C[C@H]1[C@H](O[C@@H]2O[C@H](CO)[C@@H](O)[C@H](O)[C@H]2O)OC=C(C(=O)OC)[C@H]1C[C@@H]1N[C@H](C(=O)O)Cc2c1[nH]c1ccccc21 | -15.3% |  |
| O=C(O[C@H]1[C@@H]2C=CO[C@@H](O[C@@H]3O[C@H](CO)[C@@H](O)[C@H](O)[C@H]3O)[C@@H]2[C@@]2(CO)O[C@@H]12)c1ccc(O)c(O)c1 | -3.44% |  |
| CCOc1ccc(-c2ccc(Cn3c(CC(C)(C)C(=O)O)c(SC(C)(C)C)c4cc(OCc5ccc(C)cn5)ccc43)cc2)cn1 |  | inactive |
| C[C@@H]1O[C@@H](O[C@H]2[C@H](O[C@H]3[C@H](O[C@H]4CC[C@@]5(CO)C(CC[C@]6(C)C5CC=C5C7CC(C)(C)C[C@@H](O)[C@]7(C)CC[C@]56C)C4(C)C)O[C@H](C(=O)O)[C@@H](O)[C@@H]3O)OC[C@@H](O)[C@@H]2O)[C@H](O)[C@H](O)[C@H]1O (some centres undefined) | -1.21% [at 30.2 µM] |  |
| C[C@@H]1CC[C@]2(C(=O)O[C@@H]3O[C@H](CO)[C@@H](O)[C@H](O)[C@H]3O)CC[C@]3(C)C(=CCC4[C@@]5(C)C[C@@H](O)[C@H](O)C(C)(C)C5CC[C@]43C)C2[C@]1(C)O (some centres undefined) | 0.644% [at 30.2 µM] |  |
| O=C(c1ccc(F)cc1)C1CCN(CCn2c(=O)nc3n(c2=O)CCCC3)CC1 | 1.48% [at 114 µM] |  |
| N[C@H]1C[C@H]1c1ccc(-c2cccc(O)c2)cc1 |  | inactive |
| C=CCc1ccc(O[C@@H]2O[C@H](CO[C@@H]3O[C@@H](C)[C@H](O)[C@@H](O)[C@H]3O)[C@@H](O)[C@H](O)[C@H]2O)cc1 | -1.5% |  |
| C/C(=C\CO)CC/C=C(\C)C(=O)O[C@H]1[C@H](OC2OC=C(C(=O)O)C3CCC(C)(O)C23)O[C@H](CO)[C@@H](O)[C@@H]1O (some centres undefined) | -0.508% |  |

Reference: PubChem BioAssay (NCATS)
